# Columns and labels:
# Test in all cases: DAPPL (digital affinity profiling via proximity ligation, sequencing); 10 mM Tris-HCl pH 7.5, 50 mM NaCl, 1 mM DTT, 4% glycerol, room temperature, 30 min; GST-TFs on glutathione beads, 16-mer random dsDNA library, 0.1% formaldehyde crosslink after washing; high values mean tight binding
# Details in all cases: protein: recombinant; tags: N-terminal GST; dsDNA, one strand shown
# [1] = target: T1, FLI1 (Homo sapiens, UniProt Q01543 1-452)
# T1 sequence: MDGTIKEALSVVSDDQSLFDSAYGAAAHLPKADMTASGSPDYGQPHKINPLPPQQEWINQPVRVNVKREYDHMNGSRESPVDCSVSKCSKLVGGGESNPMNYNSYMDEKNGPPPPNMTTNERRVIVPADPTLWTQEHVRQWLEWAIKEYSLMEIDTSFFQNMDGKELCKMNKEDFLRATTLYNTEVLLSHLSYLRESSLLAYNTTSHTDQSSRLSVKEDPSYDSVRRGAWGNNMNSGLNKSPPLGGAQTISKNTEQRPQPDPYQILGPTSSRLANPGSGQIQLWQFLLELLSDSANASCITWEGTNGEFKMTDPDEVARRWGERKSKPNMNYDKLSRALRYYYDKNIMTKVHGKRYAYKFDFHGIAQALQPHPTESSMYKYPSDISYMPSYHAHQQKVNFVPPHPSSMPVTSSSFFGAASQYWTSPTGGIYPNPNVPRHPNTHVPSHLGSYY
# Method in brief: (§1)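 Each value of binding signal is a hexamer's read frequency for a factor divided by the same hexamer's frequency in the tag-only sample. Barcoded, bead-captured GST fusions of human transcription factors made in yeast were pooled with that sample and incubated with 200 nmole of a random double-stranded 16-mer DNA library in Tris/NaCl/DTT/glycerol buffer at room temperature for 30 min. Washing, 0.1% formaldehyde crosslinking, proximity ligation, PCR and Illumina NextSeq500 sequencing followed.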
# [2] = target: T2, ELK1 (Homo sapiens, UniProt P19419 1-428)
# T2 sequence: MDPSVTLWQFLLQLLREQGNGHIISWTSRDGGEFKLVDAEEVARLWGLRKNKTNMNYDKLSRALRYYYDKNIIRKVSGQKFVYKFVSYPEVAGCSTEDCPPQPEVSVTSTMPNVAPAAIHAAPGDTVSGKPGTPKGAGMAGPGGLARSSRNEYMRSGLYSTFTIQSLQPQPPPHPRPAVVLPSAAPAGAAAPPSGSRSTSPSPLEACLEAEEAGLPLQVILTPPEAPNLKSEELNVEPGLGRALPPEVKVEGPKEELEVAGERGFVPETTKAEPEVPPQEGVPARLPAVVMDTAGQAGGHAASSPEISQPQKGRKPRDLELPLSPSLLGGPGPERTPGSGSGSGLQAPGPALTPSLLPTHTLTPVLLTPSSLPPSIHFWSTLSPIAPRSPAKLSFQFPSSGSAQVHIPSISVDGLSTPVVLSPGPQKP
# Method in brief: as §1
# [3] = target: T3, GABPA (Homo sapiens, UniProt Q06546 1-454)
# T3 sequence: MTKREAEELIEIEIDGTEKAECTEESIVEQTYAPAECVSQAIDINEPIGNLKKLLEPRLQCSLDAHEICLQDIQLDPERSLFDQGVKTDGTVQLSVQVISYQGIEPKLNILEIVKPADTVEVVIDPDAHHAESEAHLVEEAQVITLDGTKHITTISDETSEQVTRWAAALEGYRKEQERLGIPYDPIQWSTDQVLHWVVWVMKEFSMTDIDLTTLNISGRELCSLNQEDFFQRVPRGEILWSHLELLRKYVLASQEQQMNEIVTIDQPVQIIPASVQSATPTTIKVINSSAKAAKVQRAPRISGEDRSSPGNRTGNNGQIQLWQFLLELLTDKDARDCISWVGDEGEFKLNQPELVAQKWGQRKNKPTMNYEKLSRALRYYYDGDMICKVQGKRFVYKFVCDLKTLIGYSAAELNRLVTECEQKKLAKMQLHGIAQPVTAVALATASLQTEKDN
# Method in brief: as §1
# [4] = target: T4, ERG (Homo sapiens, UniProt P11308 1-479)
# T4 sequence: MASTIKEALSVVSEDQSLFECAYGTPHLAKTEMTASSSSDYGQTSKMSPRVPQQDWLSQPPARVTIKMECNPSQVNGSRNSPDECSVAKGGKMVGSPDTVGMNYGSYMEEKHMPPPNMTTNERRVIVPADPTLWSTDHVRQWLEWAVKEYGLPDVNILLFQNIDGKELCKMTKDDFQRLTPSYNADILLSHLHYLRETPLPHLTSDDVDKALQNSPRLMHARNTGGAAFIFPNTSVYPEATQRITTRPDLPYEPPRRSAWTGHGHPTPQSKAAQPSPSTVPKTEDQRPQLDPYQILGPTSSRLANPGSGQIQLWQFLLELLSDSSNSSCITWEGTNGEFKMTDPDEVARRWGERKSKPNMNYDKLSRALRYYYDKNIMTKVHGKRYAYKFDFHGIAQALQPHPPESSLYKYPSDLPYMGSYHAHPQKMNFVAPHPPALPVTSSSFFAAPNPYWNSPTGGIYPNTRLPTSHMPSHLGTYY
# Method in brief: as §1
# [5] = target: ELF1 (Homo sapiens, UniProt P32519 1-619)
# ELF1, sequence (P32519 whole entry): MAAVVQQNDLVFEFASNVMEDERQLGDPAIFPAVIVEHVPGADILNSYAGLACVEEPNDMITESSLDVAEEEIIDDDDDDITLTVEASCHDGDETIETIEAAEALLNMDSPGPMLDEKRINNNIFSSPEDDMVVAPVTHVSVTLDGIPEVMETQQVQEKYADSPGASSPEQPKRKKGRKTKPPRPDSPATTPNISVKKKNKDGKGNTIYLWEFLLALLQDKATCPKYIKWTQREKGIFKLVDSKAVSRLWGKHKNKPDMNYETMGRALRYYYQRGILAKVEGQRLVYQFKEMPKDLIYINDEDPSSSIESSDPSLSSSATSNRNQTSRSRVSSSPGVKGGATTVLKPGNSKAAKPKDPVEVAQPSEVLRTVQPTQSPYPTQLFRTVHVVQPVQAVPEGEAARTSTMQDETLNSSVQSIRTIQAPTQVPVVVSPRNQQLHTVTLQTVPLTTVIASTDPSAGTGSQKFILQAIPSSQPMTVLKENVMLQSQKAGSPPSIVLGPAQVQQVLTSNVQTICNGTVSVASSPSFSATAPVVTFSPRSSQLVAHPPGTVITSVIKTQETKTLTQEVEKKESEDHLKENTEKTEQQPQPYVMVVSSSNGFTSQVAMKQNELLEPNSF
# Method in brief: as §1
# [6] = target: T5, EHF (Homo sapiens, UniProt Q9NZC4 1-300)
# T5 sequence: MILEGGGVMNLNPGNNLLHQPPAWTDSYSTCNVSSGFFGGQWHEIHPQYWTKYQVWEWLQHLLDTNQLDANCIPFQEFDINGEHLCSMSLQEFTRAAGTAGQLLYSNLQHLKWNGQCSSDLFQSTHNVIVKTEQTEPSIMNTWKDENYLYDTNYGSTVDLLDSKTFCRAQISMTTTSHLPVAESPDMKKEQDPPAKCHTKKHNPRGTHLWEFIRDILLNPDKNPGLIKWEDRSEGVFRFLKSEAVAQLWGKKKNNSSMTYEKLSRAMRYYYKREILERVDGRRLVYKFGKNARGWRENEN
# Method in brief: as §1
# [7] = target: SPI1 (Homo sapiens, UniProt P17947 1-270)
# Method in brief: as §1
# [8] = target: SPIB (Homo sapiens, UniProt Q01892 1-262)
# SPIB, sequence (Q01892 whole entry): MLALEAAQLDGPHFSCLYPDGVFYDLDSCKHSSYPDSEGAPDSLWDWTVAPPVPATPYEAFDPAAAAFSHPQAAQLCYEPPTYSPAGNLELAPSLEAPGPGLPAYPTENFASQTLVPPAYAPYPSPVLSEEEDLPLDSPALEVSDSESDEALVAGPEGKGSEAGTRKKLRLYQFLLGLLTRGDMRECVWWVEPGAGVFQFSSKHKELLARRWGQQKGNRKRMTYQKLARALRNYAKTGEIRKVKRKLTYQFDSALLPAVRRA
# Method in brief: as §1
# [9] = target: T6, ELK3 (Homo sapiens, UniProt P41970 1-407)
# T6 sequence: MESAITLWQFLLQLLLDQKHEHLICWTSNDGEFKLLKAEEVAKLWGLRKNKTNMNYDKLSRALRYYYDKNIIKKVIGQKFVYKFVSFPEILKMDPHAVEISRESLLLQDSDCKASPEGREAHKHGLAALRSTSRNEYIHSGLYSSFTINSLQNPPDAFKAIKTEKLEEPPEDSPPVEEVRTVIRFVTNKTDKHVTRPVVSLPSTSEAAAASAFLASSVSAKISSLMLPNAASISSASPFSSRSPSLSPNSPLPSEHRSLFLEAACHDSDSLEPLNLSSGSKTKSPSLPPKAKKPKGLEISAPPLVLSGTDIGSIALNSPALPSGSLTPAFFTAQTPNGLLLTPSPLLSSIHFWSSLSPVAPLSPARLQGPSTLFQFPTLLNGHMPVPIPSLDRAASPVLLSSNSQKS
# Method in brief: as §1
sequence,measurement,setting,value
TACCTA,binding signal,[1],"1.32 fold enrichment (6-mer frequency, TF over GST control)"
same,binding signal,[2],"1.26 fold enrichment (6-mer frequency, TF over GST control)"
same,binding signal,[3],"1.24 fold enrichment (6-mer frequency, TF over GST control)"
same,binding signal,[4],"1.13 fold enrichment (6-mer frequency, TF over GST control)"
same,binding signal,[5],"1.34 fold enrichment (6-mer frequency, TF over GST control)"
same,binding signal,[6],"1.22 fold enrichment (6-mer frequency, TF over GST control)"
same,binding signal,[7],"1.28 fold enrichment (6-mer frequency, TF over GST control)"
same,binding signal,[8],"1.22 fold enrichment (6-mer frequency, TF over GST control)"
same,binding signal,[9],"1.23 fold enrichment (6-mer frequency, TF over GST control)"
